Assay results from the supplement of paper PMC10849652.
Of roughly 8,800 targets only a part is listed; those with a hit were picked by preference. About 0.5% of all pairs of compound and target were hits. A number with no mark means an inactive call.

Tests used:
Assay in all cases: log2 fold change, soluble protein after heating vs DMSO (PISA); higher = thermal stabilisation; K562 lysate, 10 uM; active = over 0.2 and 3.5 SD of the protein, either way, in both replicates (recomputed)
[1] = compound: C1=CC=C(C=C1)[C@H](COC2=CC3=C(C=C2)NC(=O)N3)NC(=O)C4=CC=CN(C4=O)CC5=CC(=C(C=C5)F)F
Outline: (§1)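 Soluble protein was defined as the supernatant remaining after 21,000xg for 90 min, following pooling of heated aliquots and adjustment to 0.5% NP-40 at 4°C. Before that, crude K562 extract at 1 mg/mL protein in PBS pH 7.4 with 1 mM MgCl2 was treated with 10 μM compound for 30 min and heated for 3 min across 48°C-58°C. Quantification used TMTpro 16plex LC-MS/MS with channel sums equalised, and values are log-two fold changes in thermal stability relative to solvent controls from duplicates.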

[2] = compound: CC1=C(SC2=C1C(=N[C@H](C3=NN=C(N32)C)CC(=O)N)C4=CC=C(C=C4)Cl)C
Outline: as §1

[3] = compound: CC1=C2C(=CC=C1)N=C(N(C2=O)C3=CC=CC=C3C)CN4C=NC5=C(N=CN=C54)N
Outline: as §1

[4] = compound: Cc1sc2c(c1C)C(c1ccc(Cl)cc1)=N[C@@H](CC(=O)OC(C)(C)C)c1nnc(C)n1-2
Outline: as §1

[5] = compound: c1ccc([C@@H]2C[C@H]2NC2CCNCC2)cc1
Outline: as §1

Chain of UniProt Q5T3J3 (Q5T3J3 whole entry, looked up): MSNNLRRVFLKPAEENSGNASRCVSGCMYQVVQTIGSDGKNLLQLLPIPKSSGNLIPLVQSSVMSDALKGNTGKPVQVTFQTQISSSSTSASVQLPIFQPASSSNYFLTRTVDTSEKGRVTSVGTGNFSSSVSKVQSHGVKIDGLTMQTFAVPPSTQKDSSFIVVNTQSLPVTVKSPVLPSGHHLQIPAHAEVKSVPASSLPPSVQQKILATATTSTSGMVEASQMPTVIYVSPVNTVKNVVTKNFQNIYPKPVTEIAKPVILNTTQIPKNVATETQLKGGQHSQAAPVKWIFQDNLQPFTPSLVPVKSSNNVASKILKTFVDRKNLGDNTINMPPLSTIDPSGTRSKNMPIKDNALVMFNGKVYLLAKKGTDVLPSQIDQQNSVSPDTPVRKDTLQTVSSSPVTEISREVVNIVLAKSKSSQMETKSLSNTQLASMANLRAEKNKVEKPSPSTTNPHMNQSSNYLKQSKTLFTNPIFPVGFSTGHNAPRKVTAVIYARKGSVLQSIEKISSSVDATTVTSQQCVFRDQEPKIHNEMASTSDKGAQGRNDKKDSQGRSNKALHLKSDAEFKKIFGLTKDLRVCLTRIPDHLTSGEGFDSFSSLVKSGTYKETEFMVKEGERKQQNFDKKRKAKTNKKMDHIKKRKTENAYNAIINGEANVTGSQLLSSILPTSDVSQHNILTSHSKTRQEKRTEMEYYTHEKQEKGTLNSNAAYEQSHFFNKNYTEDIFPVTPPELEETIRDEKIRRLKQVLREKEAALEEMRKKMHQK
Chain of UniProt Q9Y4F3 (Q9Y4F3 whole entry, looked up): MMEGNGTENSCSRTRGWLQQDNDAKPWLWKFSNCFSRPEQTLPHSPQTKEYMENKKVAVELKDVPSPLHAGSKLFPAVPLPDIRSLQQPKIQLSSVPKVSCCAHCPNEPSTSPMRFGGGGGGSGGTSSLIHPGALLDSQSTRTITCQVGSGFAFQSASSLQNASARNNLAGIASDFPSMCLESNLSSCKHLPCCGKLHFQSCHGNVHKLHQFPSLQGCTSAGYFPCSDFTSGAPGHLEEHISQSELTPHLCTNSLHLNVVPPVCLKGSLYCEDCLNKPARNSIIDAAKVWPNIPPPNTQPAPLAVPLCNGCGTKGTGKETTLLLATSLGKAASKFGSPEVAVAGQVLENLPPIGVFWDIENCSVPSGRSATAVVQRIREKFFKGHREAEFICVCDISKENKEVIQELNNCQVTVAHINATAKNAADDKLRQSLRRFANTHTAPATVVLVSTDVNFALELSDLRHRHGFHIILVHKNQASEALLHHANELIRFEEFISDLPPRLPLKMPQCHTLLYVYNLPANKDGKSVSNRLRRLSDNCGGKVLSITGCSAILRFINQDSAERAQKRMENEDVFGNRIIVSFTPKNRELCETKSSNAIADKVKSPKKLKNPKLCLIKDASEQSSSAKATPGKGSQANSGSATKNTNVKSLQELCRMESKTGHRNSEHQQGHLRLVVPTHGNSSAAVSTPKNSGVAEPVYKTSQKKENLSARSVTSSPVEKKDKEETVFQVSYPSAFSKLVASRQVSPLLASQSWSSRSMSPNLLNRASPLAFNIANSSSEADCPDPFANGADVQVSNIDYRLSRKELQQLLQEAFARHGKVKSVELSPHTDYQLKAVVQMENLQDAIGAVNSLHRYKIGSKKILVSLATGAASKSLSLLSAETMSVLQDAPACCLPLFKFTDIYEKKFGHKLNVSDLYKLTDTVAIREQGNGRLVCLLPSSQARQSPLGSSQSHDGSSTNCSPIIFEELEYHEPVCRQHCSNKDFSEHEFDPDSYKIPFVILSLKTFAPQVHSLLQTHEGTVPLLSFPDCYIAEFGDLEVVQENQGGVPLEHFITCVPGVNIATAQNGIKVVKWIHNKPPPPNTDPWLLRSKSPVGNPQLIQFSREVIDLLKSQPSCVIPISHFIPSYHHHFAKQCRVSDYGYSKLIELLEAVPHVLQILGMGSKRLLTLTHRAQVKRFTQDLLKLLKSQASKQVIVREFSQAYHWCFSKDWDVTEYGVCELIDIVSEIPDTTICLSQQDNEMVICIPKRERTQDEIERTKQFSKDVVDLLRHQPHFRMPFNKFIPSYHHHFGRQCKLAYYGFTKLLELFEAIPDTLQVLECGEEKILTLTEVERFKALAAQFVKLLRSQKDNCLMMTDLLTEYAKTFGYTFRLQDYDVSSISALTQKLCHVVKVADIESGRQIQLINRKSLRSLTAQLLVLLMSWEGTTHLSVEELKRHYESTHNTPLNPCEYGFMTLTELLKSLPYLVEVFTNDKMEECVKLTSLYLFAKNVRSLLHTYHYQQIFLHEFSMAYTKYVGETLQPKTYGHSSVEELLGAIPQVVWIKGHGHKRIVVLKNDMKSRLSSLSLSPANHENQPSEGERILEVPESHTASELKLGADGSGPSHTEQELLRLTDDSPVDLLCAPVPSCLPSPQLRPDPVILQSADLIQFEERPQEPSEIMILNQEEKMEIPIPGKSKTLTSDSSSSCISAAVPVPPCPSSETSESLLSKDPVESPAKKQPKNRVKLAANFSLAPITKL
Chain of UniProt Q00013 (Q00013 whole entry, looked up): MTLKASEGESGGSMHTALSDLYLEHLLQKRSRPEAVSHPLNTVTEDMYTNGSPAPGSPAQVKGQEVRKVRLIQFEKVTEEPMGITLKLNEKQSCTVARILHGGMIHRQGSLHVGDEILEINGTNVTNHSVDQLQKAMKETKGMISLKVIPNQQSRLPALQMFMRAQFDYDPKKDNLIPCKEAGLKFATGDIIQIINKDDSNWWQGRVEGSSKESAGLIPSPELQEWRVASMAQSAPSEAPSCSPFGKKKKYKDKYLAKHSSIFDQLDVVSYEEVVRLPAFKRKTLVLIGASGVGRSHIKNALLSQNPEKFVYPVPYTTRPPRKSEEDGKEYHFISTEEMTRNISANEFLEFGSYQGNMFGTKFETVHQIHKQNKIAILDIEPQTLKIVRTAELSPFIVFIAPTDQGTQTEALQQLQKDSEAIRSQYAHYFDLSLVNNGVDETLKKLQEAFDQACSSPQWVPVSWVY
Chain of UniProt Q8TC05 (Q8TC05 whole entry, looked up): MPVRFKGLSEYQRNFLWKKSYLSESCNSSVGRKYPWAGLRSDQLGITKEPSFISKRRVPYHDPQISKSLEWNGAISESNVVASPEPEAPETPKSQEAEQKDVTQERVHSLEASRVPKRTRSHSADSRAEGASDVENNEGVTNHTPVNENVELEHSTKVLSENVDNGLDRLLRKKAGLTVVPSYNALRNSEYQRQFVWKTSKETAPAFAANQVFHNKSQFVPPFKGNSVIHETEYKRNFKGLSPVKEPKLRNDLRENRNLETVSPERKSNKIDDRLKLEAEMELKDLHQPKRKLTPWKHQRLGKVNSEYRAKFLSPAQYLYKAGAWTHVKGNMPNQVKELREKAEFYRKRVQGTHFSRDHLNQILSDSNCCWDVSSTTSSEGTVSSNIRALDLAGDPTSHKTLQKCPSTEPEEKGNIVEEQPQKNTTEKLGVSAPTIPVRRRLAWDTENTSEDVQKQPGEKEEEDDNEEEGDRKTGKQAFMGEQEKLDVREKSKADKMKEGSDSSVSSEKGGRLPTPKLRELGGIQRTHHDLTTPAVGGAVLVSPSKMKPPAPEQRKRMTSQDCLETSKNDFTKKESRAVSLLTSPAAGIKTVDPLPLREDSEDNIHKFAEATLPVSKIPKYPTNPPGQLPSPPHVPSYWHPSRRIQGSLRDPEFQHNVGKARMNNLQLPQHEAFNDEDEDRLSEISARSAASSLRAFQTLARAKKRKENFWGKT
Chain of UniProt Q8WXB1 (Q8WXB1 whole entry, looked up): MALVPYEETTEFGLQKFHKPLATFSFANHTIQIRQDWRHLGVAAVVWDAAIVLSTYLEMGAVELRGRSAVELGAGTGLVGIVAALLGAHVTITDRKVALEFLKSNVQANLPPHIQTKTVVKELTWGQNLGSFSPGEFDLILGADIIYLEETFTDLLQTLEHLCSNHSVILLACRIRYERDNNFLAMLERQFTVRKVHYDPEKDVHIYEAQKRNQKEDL
Chain of UniProt Q08380 (Q08380 whole entry, looked up): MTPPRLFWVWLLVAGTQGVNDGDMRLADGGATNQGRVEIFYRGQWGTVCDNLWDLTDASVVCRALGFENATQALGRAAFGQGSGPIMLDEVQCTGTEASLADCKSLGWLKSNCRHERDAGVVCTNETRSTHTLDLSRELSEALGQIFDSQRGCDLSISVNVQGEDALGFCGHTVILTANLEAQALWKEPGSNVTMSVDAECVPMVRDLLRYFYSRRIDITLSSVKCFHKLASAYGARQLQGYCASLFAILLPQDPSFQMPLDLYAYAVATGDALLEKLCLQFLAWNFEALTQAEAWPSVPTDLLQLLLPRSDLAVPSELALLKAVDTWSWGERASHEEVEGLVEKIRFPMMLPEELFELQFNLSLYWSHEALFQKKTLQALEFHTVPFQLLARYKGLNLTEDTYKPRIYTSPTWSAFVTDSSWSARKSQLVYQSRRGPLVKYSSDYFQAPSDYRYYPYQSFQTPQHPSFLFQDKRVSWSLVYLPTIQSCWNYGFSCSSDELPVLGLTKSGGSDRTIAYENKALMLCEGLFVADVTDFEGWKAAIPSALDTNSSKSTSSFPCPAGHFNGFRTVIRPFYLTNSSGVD
Chain of UniProt Q16553 (Q16553 whole entry, looked up): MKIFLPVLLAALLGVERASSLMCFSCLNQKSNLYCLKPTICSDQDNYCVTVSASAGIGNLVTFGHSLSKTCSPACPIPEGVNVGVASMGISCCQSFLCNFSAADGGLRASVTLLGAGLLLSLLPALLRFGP
Chain of UniProt O15243 (O15243 whole entry, looked up): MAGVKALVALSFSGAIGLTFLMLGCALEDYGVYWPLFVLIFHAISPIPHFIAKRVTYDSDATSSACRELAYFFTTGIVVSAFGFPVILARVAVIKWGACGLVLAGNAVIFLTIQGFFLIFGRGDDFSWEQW
Chain of UniProt P01116 (P01116 whole entry, looked up): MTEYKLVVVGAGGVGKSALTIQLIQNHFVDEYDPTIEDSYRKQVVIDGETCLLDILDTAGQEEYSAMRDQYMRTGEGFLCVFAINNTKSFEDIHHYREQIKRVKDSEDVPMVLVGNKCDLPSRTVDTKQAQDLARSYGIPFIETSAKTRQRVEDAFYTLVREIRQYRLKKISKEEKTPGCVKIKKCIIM

Row | Target | log2 fold change [1] | log2 fold change [2] | log2 fold change [3] | log2 fold change [4] | log2 fold change [5]
1 | KIF21A isoform 5 (UniProt Q7Z4S6) | -0.023 | 0.024 | -0.003 | 0.009 | 0.118
2 | MOCS1 isoform 8 (UniProt Q9NZB8) | -0.061 | -0.044 | 0.058 | -0.017 | 0.067
3 | MLXIP (UniProt Q9HAP2) | -0.063 | 0.005 | 0.018 | 0.031 | -0.025
4 | KIF3C (UniProt O14782) | – | – | 0.683 | -0.059 | 0.022
5 | LGALS3BP (UniProt Q08380) | – | – | 0.159 | -0.152 | -0.071
6 | MAP3K6 (UniProt O95382) | – | – | 0.012 | – | –
7 | MDM2 isoform 11 (UniProt Q00987) | 0.109 | -0.092 | -0.007 | – | -0.158
8 | MAPK7 (UniProt Q13164) | – | – | – | – | 0.042
9 | MCUB (UniProt Q9NWR8) | 0.097 | -0.171 | – | 0.044 | 0.205
10 | MPP1 (UniProt Q00013) | -0.01 | 0.006 | 0.024 | 0.016 | 0.044
11 | MAN2B2 (UniProt Q9Y2E5) | 0.087 | 0.086 | – | -0.007 | 0.255
12 | MRPL30 isoform 2 (UniProt Q8TCC3) | 0.086 | -0.056 | – | -0.102 | 0.476
13 | KIF18B (UniProt Q86Y91) | – | – | – | -0.083 | –
14 | LRIF1 (UniProt Q5T3J3) | – | – | -0.072 | 0.048 | -0.071
15 | KMT2B (UniProt Q9UMN6) | – | – | – | -0.012 | –
16 | KRAS (UniProt P01116) | – | – | 0.088 | 0.016 | -0.092
17 | LRP1 (UniProt Q07954) | – | – | 0.125 | – | –
18 | MRPL27 (UniProt Q9P0M9) | 0.002 | -0.046 | – | -0.048 | 0.208
19 | LARS (UniProt Q9P2J5) | -0.02 | -0.007 | 0.015 | 0.04 | 0.077
20 | KRAS isoform 2 (UniProt P01116) | – | – | – | -0.006 | –
21 | LSM11 (UniProt P83369) | – | – | 0.285 | -0.045 | -0.089

Row | Target | log2 fold change [1] | log2 fold change [2] | log2 fold change [3] | log2 fold change [4] | log2 fold change [5]
22 | LEPROT (UniProt O15243) | 0.049 | -0.009 | – | – | -0.161
23 | MEX3A (UniProt A1L020) | – | – | 0.15 | -0.073 | –
24 | LY6E (UniProt Q16553) | -0.031 | -0.046 | -0.075 | – | -0.815
25 | MDM1 (UniProt Q8TC05) | – | – | 0.018 | -0.116 | -0.866 (active)
26 | KIF21A (UniProt H0YI78) | 0.128 | 0.02 | – | 0.106 | –
27 | MRPL22 (UniProt Q9NWU5) | – | – | – | – | 0.019
28 | LYN isoform 2 (UniProt P07948) | – | – | – | 0.043 | 0.102
29 | LRRC9 (UniProt Q6ZRR7) | – | – | 0.008 | – | 0.209
30 | MED28 (UniProt Q9H204) | – | – | – | -0.032 | 0.018
31 | LRRIQ1 (UniProt Q96JM4) | – | – | -0.002 | – | –
32 | KIF2A isoform 2 (UniProt O00139) | – | – | – | – | 0.326
33 | MARF1 (UniProt Q9Y4F3) | -0.052 | 0.013 | 0.175 | 0.024 | -0.023
34 | MRC2 (UniProt Q9UBG0) | – | – | – | 0.209 | -0.084
35 | MED25 isoform 3 (UniProt Q71SY5) | -0.069 | 0.026 | – | 0.01 | 0.052
36 | MAPKAP1 (UniProt Q9BPZ7) | – | – | – | -0.048 | –
37 | METTL21A (UniProt Q8WXB1) | 0.048 | -0.069 | – | -0.068 | 0
38 | MAP4K4 isoform 6 (UniProt O95819) | 0.076 | 0.063 | – | -0.163 | –
39 | LRPPRC (UniProt H7C3W8) | – | – | 0.219 | – | –
40 | MME (UniProt P08473) | -0.152 | 0.041 | – | 0.232 | -0.001
41 | MEGF8 (UniProt Q7Z7M0) | 0.023 | -0.022 | – | 0.116 | 0.1
42 | MPDZ (UniProt O75970) | – | – | -0.024 | -0.159 | -0.09
